Compound activity: PubChem BioAssay, ICCB-Longwood Screening Facility, Harvard Medical School
Sa growth inh = S. aureus growth inhibition; 170,000 tested, 0.53% active; relative growth, % (no concentration beside the values); S. aureus RN4220 growth, OD600, 20 h, 42 °C; stronger effect = lower value; AID 720641;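 active = relative growth at most 50% at the other temperature and 20+ points below 30 °C, or under 10% at both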
S aureus helic = blocks Staphylococcus aureus DNA helicase | 120,000 tested, 0.05% active | inhibition, % (no concentration beside the values) | AID 485395 | purified S. aureus helicase, fluorescence unwinding assay; in the data active = inhibition above about 25%, passing the limit was not always enough;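 also: 0% = mean of negative control wells and 100% = mean of positive control wells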
* marks the source's active call; other numbers are inactive results; . = no result shown. Most compounds without a hit are left out; they make up all but 0.52% or so of the library.

SMILES	Sa growth inh	S aureus helic
CC(NC(=O)C1COc2ccccc2O1)C(=O)O (centres undefined)	73	4
CCN1CCN(Cc2ccc(NC(=O)c3cc4ccc5cccnc5c4[nH]3)cc2)CC1	101	91*
CC(=O)On1cc(F)c(=O)[nH]c1=O	0.7*	2
O=C(COC(=O)Cc1coc2ccc3ccccc3c12)Nc1nnc(-c2ccccc2)o1	0.1*	-9
COC(=O)c1ccc(COc2ccccc2C(=O)c2cnn(-c3ccccc3)c2)o1	120	-18
CCn1c(SCc2cc(=O)oc3cc(O)ccc23)nc2ccccc21	93	-1
CCOC(=O)/C(C#N)=N/Nc1ccc(SC(F)F)cc1	34	10
On1c(-c2ccccc2)cc2ccccc21	1.6*	3
C=CCSc1ncc2c(=S)[nH]c(=S)[nH]c2n1	0.0*	.
N#Cc1ccccc1OC(=O)CCN1C(=O)c2ccccc2C1=O	103	9
CON(C)S(=O)(=O)c1ccc(C(=O)O)cc1	103	10
O=C1CN(/N=C/c2ccc([N+](=O)[O-])o2)C(=O)N1	13	.
COc1cccc2c1C(=O)c1c(O)c3c(c(O)c1C2=O)C[C@@](O)(C(C)=O)C[C@@H]3O[C@H]1C[C@H](N)[C@H](O)[C@H](C)O1	18	.
C=CCNC(=O)C1CC(c2ccccc2OC)=NO1 (centres undefined)	106	-18
CCOC(=O)c1c(NC(=S)NCCn2cc(Br)cn2)sc2c1CCCCC2	107	9
O=C(CN1C(=O)c2ccccc2C1=O)Oc1cccc2cccnc12	0.8*	15
N#Cc1c(=O)n(O)c2ccccc2[n+]1[O-]	125	.
Nn1c(SCc2cc(=O)oc3cc(O)c(O)cc23)nnc1-c1ccncc1	68	25
Cn1c(O)c(N=NC(=O)c2ccccc2)c2ccccc21	93	6
O=C(Nc1ccncc1)c1ccc(Oc2cc(Cl)cc(Cl)c2)o1	4.9*	.
CC(C)CN1C(=O)c2ccc(Br)cc2C1=O	101	8
COc1ccc(C2=Nn3c(nc4sc5c(c4c3=O)CCCC5)SC2)cc1	103	.
FC(F)(F)c1ccc(N2CCN(C(=S)NC3CC3)CC2)nc1	83	8
CC(C)(C)c1cc(C(=O)N(CCO)CCO)cc(C(C)(C)C)c1	90	7
CCC(=O)Nc1nc2cc3nc(NC(=O)CC)sc3cc2s1	.	13
SMILES	Sa growth inh	S aureus helic
O=c1nc(Nc2ccccc2)cn[nH]1	78	11
CCN1CCN(c2cc3c(cc2F)c(=O)c(C(=O)O)cn3C2CC2)CC1	-0.9*	.
Cc1ccc(-c2nnn(CC(=O)N(Cc3ccccc3)C(C(=O)NC3CCCC3)c3ccco3)n2)cc1 (centres undefined)	114	3
Cc1ccc(C(=O)c2ccc(N3CCOCC3)c(F)c2)cc1	101	9
NC(=O)N/N=C/c1ccc(-c2ccc(SC(F)F)cc2)o1	101	-4
O=C(COc1cc(Cl)ccc1Cl)NCc1ccccc1	106	-5
O=C(N1CCOCC1)C(F)(F)C(F)(F)C(F)(F)F	104	1
Clc1cc2c(c3ncccc13)OCN(CCc1ccccc1)C2	95	14
O=C(COC(=O)c1ccc(Cl)s1)c1ccc2[nH]c(=O)[nH]c2c1	67	-13
O=c1[nH]cc(F)c(=O)[nH]1	-0.5*	.
Cc1ccc(S(=O)(=O)N2CCCCC2)cc1C	.	7
Oc1cc2c(cc1C(c1ccc(C(F)(F)F)cc1)N1CCOCC1)OCO2 (centres undefined)	0	.
N#CC(C#N)=NNc1ccc(SC(F)F)cc1	0.9*	30
CC[C@@]1(O)C[C@H](O[C@H]2C[C@H](N(C)C)[C@H](O[C@H]3C[C@H](O)[C@H](O[C@H]4CCC(=O)[C@H](C)O4)[C@H](C)O3)[C@H](C)O2)c2c(cc3c(c2O)C(=O)c2c(O)cccc2C3=O)[C@H]1C(=O)OC	76	.
CCS(=O)(=O)c1ncc(Cl)c(C(=O)Nc2ccc(S(=O)(=O)N(C)c3ccccc3)cc2)n1	89	.
CCN1CCN(C(C)C(=O)Nc2ncc(C)s2)CC1 (centres undefined)	92	3
Cc1ccc(C(=O)N/C(=C/c2cccs2)C(=O)NCc2ccccc2)cc1	.	-23
Cc1ccccc1NC(=O)/C=C\C(N)=O	-0.5*	2
COc1ccc(-c2cc(=NCCc3ccccc3)c3cc(C)ccc3o2)cc1	14	46*
Clc1nc(Cl)nc(NCc2ccccc2)n1	97	1
Cc1ccc(C)c(-c2nnc(NC(=O)c3ccccc3S(C)(=O)=O)o2)c1	2.0*	6
CC(C)(C)c1ccc(Cn2c(N)nc3ccccc32)cc1	6.3*	10
O=C1Nc2ccccc2S/C1=C\C(=O)N1CCN(Cc2ccccc2)CC1	118	17
CCCCn1cnc2cc(NCc3ccccc3Cl)ccc21	1.0*	.
Cc1ccc(S(=O)(=O)N(/C(N)=N/c2nc(C)cc(C)n2)c2ccc(C)c(C)c2)cc1	120	4
O=S(=O)(Nc1ccc(O)cc1)c1cc(Br)ccc1Br	89	20
OC(c1ccccc1)c1ccc2c(c1)c1c3n2CCNC3CCC1 (centres undefined)	87	-2
